Assay outcomes (PubChem)
TDP1 cell CPT: growth inhibition of DT40 Tdp1-/-;hTDP1 cells with camptothecin (screen for TDP1 inhibitors). chicken DT40 Tdp1-/-;hTDP1 cells + 20 nM CPT, ATP luminescence, 48 h. Potency, µM (top dose mostly 46.2 µM), inactives show at the top dose activity change, negative = growth inhibition, usual class: inhibitors. actives 12% (n = 420,000). AID 686979; further: potency means the concentration at half of the fitted maximal effect; nearly all actives have a fitted effect of over 55% in size
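Chicken DT40 Tdp1-/- cells complemented with human TDP1, 400 cells/well, exposed to compounds plus 20 nM camptothecin for at least 48 h at 37 C; viability read as ATP content by CellTiter-Glo luminescence.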
DT40 TDP1 no CPT: qHTS for Inhibitors of human tyrosyl-DNA phosphodiesterase 1 (TDP1): qHTS in cells in absence of CPT; DT40 Tdp1-/- hTDP1 cells, no CPT, ATP luminescence, 48 h; actives 15% (n = 420,000); Potency, µM (doses to about 46.2 µM), without a hit: at the highest dose activity change, negative = growth inhibition, usual class: inhibitors; AID 686978, 2013; further: potency means the concentration at half of the fitted maximal effect; nearly all actives have a fitted effect of over 55% in size
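Cells were dispensed at 400 per well, compounds added by pin tool, plates incubated ≥48 hr at 37 °C, then CellTiter-Glo added for 30 min at room temperature before luminescence reading. Line: DT40 Tdp1-/- complemented with hTDP1; camptothecin omitted.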
HT1080 IDH1KD tx: kills HT-1080 cells with IDH1 knockdown; Potency, µM (top dose mostly 46.1 µM), for inactives: top-dose activity, negative = toxicity, actives largely listed as cytotoxic; HT-1080 IDH1 knockdown viability, ATP luminescence, 48 h; AID 686971; actives 2% (n = 360,000);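 further: potency means the concentration at half of the fitted maximal effect; 0% = DMSO wells and -100% = cell-free medium wells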
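Viability of IDH1-knockdown HT-1080 fibrosarcoma cells was assessed by CellTiter-Glo after 48 h at 37 °C with titrated compound; concentration-effect curves were classified by fit quality and response size.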
IL-1B inflam inh: inhibitors of inflammasome signaling (IL-1 beta secretion). THP-1 LPS/ATP IL-1B secretion, AlphaLISA, 16 h; stronger effect = lower value. activity change, % at 57.5 µM. actives 4.7% (n = 360,000); in the data active means activity change below about -50%; inconclusive means mostly about -30% to -49%
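THP-1 cells pretreated 1 hr with compounds (up to 57.5 uM final), then stimulated with LPS (250 ng/mL final) plus ATP (1.25 mM final); secreted IL-1B measured by AlphaLISA after 16 hr, decreased signal indicating inhibition.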
uPA generation: blocks generation of uPA at the cell surface; actives 0.31% (n = 330,000); cell surface uPA generation assay, qHTS; Potency, µM (series often up to 38.3 µM), without a hit: at the top dose activity change, negative = inhibition, hits mostly inhibitors; active means well fitted inhibition curve with a large enough effect; inconclusive means small, poorly fitted or top-dose-only effect; inactive means no such curve, though single readings can be large or run the other way; tested in mouse RAW 264.7 cells; further: potency means the concentration at half of the fitted maximal effect; nearly all actives have a fitted effect of over 55% in size
HT1080-NT tox: kills 2HG-producing HT-1080-NT fibrosarcoma cells; HT-1080-NT fibrosarcoma viability, CellTiter-Glo ATP luminescence, 48 h; Potency, µM (doses to about 46.1 µM), for the others: at the highest dose activity, negative = less viability, usual class: cytotoxic; actives 1.6% (n = 360,000); AID 686970;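 further: NT is the 2HG producing partner of a matched IDH1 knockdown line; potency means the concentration at half of the fitted maximal effect; 0% = DMSO-treated cells and -100% = media-only wells without cells; nearly all actives have a fitted effect of over 55% in size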
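Toxicity toward the 2HG-producing NT line was scored as %Activity, normalised to DMSO and no-cell wells, from CellTiter-Glo luminescence after 48 hours' treatment.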
* marks the source's active call; other numbers are inactive results; i = inactive; ? = inconclusive; . = no result shown; [ ] = dose if it differs, or a comment. Rows were chosen to be rich in hits. Some 19% of all compounds tested hit in one or more screens of this group. Unless noted, the call rests on the fitted dose curve; in most records, active means well fitted curve in the direction sought with a large enough effect; inconclusive means small, poorly fitted or top-dose-only effect, or another doubt; inactive means no such curve, though single readings can be large; an effect the other way counts as inactive or inconclusive. Unless noted, on the % scale 0 is the no-effect control and ±100 the full control effect.

SMILES | TDP1 cell CPT | DT40 TDP1 no CPT | HT1080 IDH1KD tx | IL-1B inflam inh | uPA generation | HT1080-NT tox
COc1ccc(-c2sc(Nc3ccccc3)n[n+]2C)c(C)c1C | 21µM* | 21µM* | 0% | 89 | -28% | -1%
COc1ccc(-c2nc3cc(C)c(Br)c(C)n3c2Cc2ccsc2)cc1OC | ? | ? | -7% | 4 | . | -8%
Cc1ccc(C)c(S(=O)(=O)N2CCCCC2CCNC(=O)C(=O)NCc2ccco2)c1 (configuration not stated) | 16µM* | 8.2µM* | ? | -8 | -14% | -17%
CCOc1ncccc1C(=O)Nc1ccc(Cl)c(S(=O)(=O)N2CCCC2)c1 | 21µM* | 21µM* | 12% | 5 | -4% | -1%
COc1ccc(C(=O)NC2CC(C)(C)Cc3c2cnn3-c2ccccc2C)c(OC)c1OC (configuration not stated) | 23µM* | 16µM* | -1% | i | 2% | 2%
Cc1ccc(N=C2NC(=O)/C(=C\c3ccsc3)S2)c(C)c1 | 16µM* | ? | -8% | 0 | 4% | -9%
COC(=O)c1ccccc1C(=O)NCC1Cc2cc(-c3nc(C)cnc3C)ccc2O1 (configuration not stated) | 11%[9.04 µM] | -9% | . | . | . | .
N#Cc1ccccc1NC(=O)CC1c2ccccc2Oc2ccccc21 | 2.1µM* | 1.8µM* | -2% | 16 | ? | 0%
FC(F)(F)c1ccc(-c2cccc3c2C2CC3CCN2C(=S)NCCc2ccccc2)cc1 (configuration not stated) | ? | ? | 0% | -8 | . | 7%
Cc1cc2c(cc1C)-n1nnnc1C(N(Cc1ccccc1)Cc1ccccc1)C(=O)N2 (configuration not stated) | ? | 21µM* | -26% | -18 | . | -24%
CCCNc1nc2c(c(=O)n(C)c(=O)n2C)n1CCCc1ccccc1 | 13µM* | 18µM* | -1% | 2 | -2% | 4%
Cc1ccc(CSc2nncn3c2cc2sccc23)cc1 | -10% | -15% | . | . | . | .
Cc1ccc(OCCC(=O)OCC(=O)c2ccc3c(c2)NC(=O)CO3)cc1 | 2% | 4% | 3% | 47 | 5% | -1%[9.24 µM]
O=C(NCCc1cn[nH]c1)C1CCC(=O)N(CCc2cccc(F)c2)C1 (configuration not stated) | ? | ? | 7% | 10 | -3% | 12%
O=C(Cn1c(=O)oc2cc(S(=O)(=O)N3CCCCC3)ccc21)NCc1ccc(Cl)cc1 | 9.2µM* | 7.3µM* | . | . | . | .
O=C(/C=C/c1ccco1)Nc1nc(-c2ccccn2)cs1 | 7.3µM* | 7.3µM* | -19% | 124 | ? | -17%
CN(C)S(=O)(=O)N1CCN(c2ccc([N+](=O)[O-])c(N3CCCCC3)c2)CC1 | -26% | 10µM* | 16% | 22 | -2% | -5%
O=C(CCn1c(=O)oc2cc(Cl)ccc21)Nc1ccc(N2CCOCC2)cc1 | -3% | -27% | 0% | 5 | -4% | -5%
COC(=O)Nc1ccc2c(c1)N(C(=O)CCN1CCOCC1)c1ccccc1S2 | -13% | 3% | -27% | -27 | -10% | -28%
COc1ccc(-c2nn(-c3ccccc3)cc2/C=C/C(=O)NCCCn2ccnc2)cc1OC | -30% | 15µM* | ? | ? | . | -15%
OC[C@@H]1CN(CCN2CCOCC2)C[C@H](n2cnc3c(NC4CCCC4)ncnc32)O1 | 3% | -5% | 17% | 22 | . | ?
COC(=O)CNC(=O)COC(=O)c1ccc(Cl)nc1 | -25% | 1% | 15% | 7 | 1% | 27%
O=C(CCOc1ccccc1)N(Cc1cccnc1)c1nc2c(F)cc(F)cc2s1 | 18µM* | 26µM* | . | . | . | .
CC1=C(C(=O)N2CCOCC2)CC(CC(=O)NC2CCCCC2)C(=O)N1Cc1ccccc1 (configuration not stated) | -2% | -13% | 14% | -1 | . | 3%
Cc1ccc(NC(=O)CCc2c(C)nc3ncnn3c2C)cc1Cl | 6% | -23% | . | . | . | .
SMILES | TDP1 cell CPT | DT40 TDP1 no CPT | HT1080 IDH1KD tx | IL-1B inflam inh | uPA generation | HT1080-NT tox
O=[N+]([O-])c1cc(Oc2cccnc2)cc([N+](=O)[O-])c1 | ? | -17% | 0% | 83 | -10% | -2%
O=C(NC1CCCCC1)c1nc(-c2c(F)cccc2F)oc1-c1ccccc1 | 23µM* | 26µM* | 23% | -14 | . | 15%
COC(=O)Nc1ccc2c(c1)N(C(=O)CCN(C)C)c1ccccc1CC2 | -9% | 6% | -1% | -57* | 8% | 12%
Cn1cccc1-c1cc(C(=O)N/N=C/C=C/c2ccccc2)[nH]n1 | ? | ? | -9% | -91* | -6% | -5%
O=C(O)Cn1nnc(-c2ccc(OCc3cccc(C(F)(F)F)c3)cc2)n1 | -3% | -2% | . | . | . | .
O=S(=O)(NCC[C@@H]1CC[C@H](NS(=O)(=O)c2cccc(F)c2)[C@@H](CO)O1)c1cccc(F)c1 | -20% | ? | -15% | -4 | . | -17%
Cc1ccc(NC(=O)COc2ccc(Cl)cc2Cl)cc1S(=O)(=O)N1CCOCC1 | ? | ? | -22% | -57* | -14% | -9%
CCc1ccc(S(=O)(=O)c2nnn3c2nc(Nc2cccc(C)c2C)c2sccc23)cc1 | 23µM* | 21µM* | . | . | . | .
CCc1ccccc1NC(=O)N1CCN(Cc2nc3ccc(C)cc3o2)CC1 | -4% | -13% | . | . | . | .
CCn1c2ccccc2c2cc(NC(=O)COc3cc(C)c(Cl)c(C)c3)ccc21 | -9% | 2% | . | . | . | .
O=C(Cc1ccc(N2CCNC2=O)cc1)N1CCCC(Nc2cccc(F)c2)C1 (configuration not stated) | 2.9µM* | 2.1µM* | 5.8µM* | 47 | 1.4µM* | ?
CS(=O)(=O)N1CCn2c1nc1ccccc12 | 14% | -22% | 7% | 3 | -3% | 9%
CN(C(=O)c1cccc(NC(=O)Cc2cccc(NC(=O)C3CCCN(C(=O)C4CCCC4)C3)c2)c1)C1CCC1 (configuration not stated) | 16µM* | ? | 1% | -11 | 1% | -4%
